# Measurements as given in PubChem BioAssay (Tox21).
# Values joined by “and” are separate entries in the source; they are usually repeats but may differ in a detail not shown here. Equal entries are not always repeated. Inconclusive results are not listed. A structure can be active in one record and inactive in another. Active and inactive are the calls of the source. The call rests on the fitted dose curve; in most records, active means well fitted inhibition curve with a large enough effect in the repeat runs; inconclusive means weak or mixed curves; inactive means no such curve, though single readings can be large or run the other way.
# Molecular target: Cytochrome P450 2D6 (Homo sapiens) (UniProt P10635)
# Assay: Cytochrome P450 Family 2 Subfamily D Member 6 (CYP2D6) small molecule antagonists: luciferase reporter qHTS assay (AID 1671196); further: nearly all actives have a fitted effect of over 50% in size
# Details: P450-Glo CYP2D6 enzyme assay, luciferin luminescence, 1 h; series mostly up to 115 µM; activity change, negative = inhibition: at the top concentration
# Source text: U.S. Tox21 Program National Center for Advancing Translational Sciences [NCATS] U.S. Environmental Protection Agency [EPA] National Institutes of Environmental Health Sciences [NIEHS] National Toxicology Program [NTP] U.S. Food and Drug Administration [FDA] Tox21 Assay Overview: Cytochrome P450 (CYP) enzymes are membrane-bound hemeproteins that play a key role in metabolism of drugs and xenobiotics. Evaluation of the effect of chemicals on CYP isozymes is useful to minimize the adverse drug reactions and toxicities in drug development process. Tox21 chemicals were tested for their effect on CYP enzyme activities by using P450-Glo (TM) screening systems (Promega Corporation, Madison, WI). These systems provide a luminescent method containing proluciferin substrates and are converted to luciferin products by CYP isozymes. The luciferin products formed are detected with a luciferin detection reagent, and the amount of light produced is proportional to CYP activity. P450-Glo (TM) CYP2D6 screening system (Catalog. No. V9890) was used to detect the compounds that interfere in CYP2D6 activity.
# Tox21 Assay Protocol Summary: Two ul of enzyme-substrate mix was dispensed into medium binding white/solid 1536-well plates (Greiner Bio-One North America Inc., Monroe, NC) using a BioRaptr Flying Reagent Dispenser (FRD, Beckman Coulter, Brea, CA). […] The assay plates were incubated at room temperature for 10 min. Then 2 ul of NADPH regeneration solution was added to each well of the assay plates using an FRD and incubated at room temperature for 1 h. The reaction was stopped by adding 4 ul of detection reagent using an FRD and after 20 min incubation at room temperature the luminescence signal was measured using a ViewLux plate reader (Perkin Elmer, Shelton, CT). Data were expressed as relative luminescence units.
# On the % scale 0 is the no-effect control and ±100 the full control effect; potency means the concentration at half of the fitted maximal effect.
# Cytochrome P450 2D6 (Homo sapiens), sequence (P10635 whole entry, looked up): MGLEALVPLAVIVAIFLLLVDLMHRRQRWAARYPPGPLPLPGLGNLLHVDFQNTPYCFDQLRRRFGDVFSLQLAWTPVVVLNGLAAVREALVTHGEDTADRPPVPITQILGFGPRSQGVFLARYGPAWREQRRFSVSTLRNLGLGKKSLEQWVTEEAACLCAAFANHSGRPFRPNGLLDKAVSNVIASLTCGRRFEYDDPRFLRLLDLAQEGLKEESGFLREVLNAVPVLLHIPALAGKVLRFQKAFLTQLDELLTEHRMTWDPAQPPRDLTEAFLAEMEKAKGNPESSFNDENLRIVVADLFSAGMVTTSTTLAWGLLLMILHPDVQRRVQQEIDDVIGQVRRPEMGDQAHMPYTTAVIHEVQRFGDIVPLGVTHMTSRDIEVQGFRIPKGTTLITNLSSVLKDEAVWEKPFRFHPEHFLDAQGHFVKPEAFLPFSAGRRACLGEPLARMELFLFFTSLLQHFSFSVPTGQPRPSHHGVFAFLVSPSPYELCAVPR
SMILES,"activity change, negative = inhibition",Potency
CCCCCC/C=C\CCCCCCCC(=O)O,-18% (inactive),–
CCC(=O)C(=O)CC,-7% (inactive),–
FC(F)(F)c1cccc(Cl)c1,-0.497% (inactive),–
C=C(C)C(=O)OCCCCCCCCCC,-14.1% (inactive),–
CC(=O)CC(=O)Nc1ccc(S(=O)(=O)O)cc1,-16.8% (inactive),–
O=C(O)c1cc(=O)c2ccccc2o1,-9.29% [at 53 µM] (inactive),–
CCO[Si](OCC)(OCC)OCC,-2.93% (inactive),–
c1ccc(C(O[C@@H]2CCCN(CCc3ccc4c(c3)OCO4)C2)c2ccccc2)cc1,–,2.52 µM (active)
O=C1C(c2[nH]c3ccc(S(=O)(=O)O)cc3c2O)=Nc2ccc(S(=O)(=O)O)cc21,–,63.3 µM (active)
OC1CCCc2ccccc21 (stereo not given),-5.65% (inactive),–
C[C@@H](O)[C@H](N)C(=O)O,-2.59% [at 23.6 µM] (inactive),–
COC1=C(OC)C(=O)C(CCCCCCCCCCO)=C(C)C1=O,–,34.7 µM (active)
COC(=O)c1ccccc1C,-6.56% (inactive),–
CCC(C)(CCC(C)C)C(=O)[O][Sn]([CH3])([CH3])[O]C(=O)C(C)(CC)CCC(C)C (stereo not given),-19.7% (inactive),–
C=CCCC(=O)/C=C/C1C(C)=CCCC1(C)C (stereo not given),-16% (inactive),–
CCC(CC)C(C)CCOC(C)=O (stereo not given),-0.0462% (inactive),–
OC[C@@H](O)[C@@H](O)CO,-1.72% (inactive),–
CCn1c2ccccc2c2cc([N+](=O)[O-])ccc21,-14.3% (inactive),–
C=C(CC)C(=O)c1ccc(OCC(=O)O)c(Cl)c1Cl,–,25 µM (active) and inactive
CC(=O)[C@H]1CC[C@H]2[C@@H]3CCC4=CC(=O)CC[C@]4(C)[C@H]3CC[C@]12C,–,15.8 µM (active) and 39.9 µM (active)

SMILES,"activity change, negative = inhibition",Potency
COc1c(C)c2c(c(O)c1C/C=C(\C)CCC(=O)OCCN1CCOCC1)C(=O)OC2,-54.2% [at 53 µM] (inactive),–
CCCCCCCCCCC[C@@H](C[C@@H]1OC(=O)[C@H]1CCCCCC)OC(=O)[C@H](CC(C)C)NC=O,-2.13% [at 53 µM] (inactive),–
CCCCCCCC/C=C\CCCCCCCCN,–,1.55 µM (active)
Cc1cccc(C(=O)O)c1O,8.33% [at 53 µM] (inactive),–
CCC(CC)(CC(=O)Nc1cccc(/C=C/c2nc(C3CCC3)cs2)c1)C(=O)O,-0.6% [at 53 µM] (inactive),–
O=C1CCc2cc(OCCCCc3nnnn3C3CCCCC3)ccc2N1,-6.03% [at 53 µM] (inactive),–
OC12N=C(c3ccccc3)SC1Cc1cc(Cl)ccc12 (stereo not given),–,39.9 µM (active)
CCOC(=O)c1ccc(C2CCC(NC[C@H](O)COc3ccc(O)c(NS(C)(=O)=O)c3)CC2)cc1 (stereo not given in full),–,58.4 µM (active)
ClCCl,0.518% (inactive),–
CCCCCCCCCCOC(=O)c1ccccc1C(=O)OCCCCCCCC,-29% (inactive),–
C#Cc1ccc(-c2ccccc2F)cc1,-16.6% [at 53 µM] (inactive),–
CCCCCC(C)OC(=O)COc1ccc(Cl)c2cccnc12 (stereo not given),-19.1% (inactive),–
CC(=O)c1ccc(C(C)=O)cc1,-13.3% (inactive),–
Cc1c(N)cccc1C(F)(F)F,0.0826% [at 53 µM] (inactive),–
COC(=O)Nc1nc2ccc(C(=O)c3ccccc3)cc2[nH]1,-7.12% [at 53 µM] (inactive),–
CCCCCCCCCCCC(=O)OCC(C)OC(=O)CCCCC(=O)O (stereo not given),-11.4% [at 53 µM] (inactive),–
CC(=O)OCC=C(C)C,-4.88% [at 53 µM] (inactive),–
CC[N+](CC)(CC)CCOC(=O)C(C1CCCC1)C1CCCC1,–,1.95 µM (active)
[Cl][Pt-2]([Cl])([Cl])[Cl],–,40.1 µM (active)
C/C=C/C=C/COC(=O)C(C)C,-19% (inactive),–
